# Unmarked numbers belong to inactive results.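 The calls were made as follows: active = AUC reduced over 20% with Padj below 0.05 in at least 2 of 3 replicates; inactive = otherwise.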
# Tested on: Bacteroides stercoris
# Assay: growth AUC relative to DMSO control (median of replicates) (fraction); higher = more growth (less inhibition), active = hit call of the paper
# Conditions: 20 µM; 24 h
# Outline: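 Hourly OD600 readings over 24 h tracked anaerobic gut bacterial monocultures grown at 37 °C in mGAM from OD600 0.05 with 20 µM compound (1% DMSO). After the minimum OD was set to 0, area under the growth curve was normalised to the plate median of solvent-only wells, or to row and column medians on the industrial chemical plate. Values are medians of three biological replicates grown on separate days.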
row,Compound,growth AUC
1,S=C([S-])NCCNC(=S)[S-].[Mn+2],1.1
2,COc1ccc(Cl)c(Cl)c1Cl,0.971
3,CCCCOC(=O)C(C)Oc1ccc(Oc2ccc(C(F)(F)F)cn2)cc1 (centres undefined),1.08
4,CCCCOCN(C(=O)CS(=O)(=O)[O-])c1c(CC)cccc1CC.[Na+],0.923
5,CC(C)OC(=O)N[C@H](C(=O)N[C@H](C)c1nc2ccc(F)cc2s1)C(C)C,0.982
6,Oc1c(Cl)cc(Cl)c(Cl)c1Cc1c(O)c(Cl)cc(Cl)c1Cl,0.00917 (active)
7,COc1ccc(Oc2ccc(NC(=O)N(C)C)cc2)cc1,0.951
8,CCCCOCCOC(=O)COc1nc(Cl)c(Cl)cc1Cl,0.995
9,CCSC(=O)N(CC(C)C)CC(C)C,0.987
10,C#CC(C)N(C)C(=O)Nc1ccc(Cl)cc1 (centres undefined),1.1
11,O=S(=O)(Oc1ccc(Cl)cc1)c1ccccc1,0.874
12,CC(C)c1nn(C(=O)NC(C)(C)C)c(=O)n1N,1.08
13,COC(=O)c1ccc(I)cc1S(=O)(=O)[N-]C(=O)Nc1nc(C)nc(OC)n1.[Na+],1.01
14,C=O,1.03
15,O=C1NCC[n+]2ccccc21.[Br-],0.984
16,CCCCOCCOCCOCc1cc2c(cc1CCC)OCO2,1.01
17,Cc1ccc(C)c(O)c1,0.996
18,CCNc1nc(N)[nH]c(=O)n1,1.03
19,O.O=C(Nc1ccc(Cl)c(Cl)c1)Nc1cc(Cl)ccc1Oc1ccc(Cl)cc1S(=O)(=O)[O-].[Na+],0.0107 (active)
20,O=c1cc(Cl)[nH]nc1-c1ccccc1,0.777

row,Compound,growth AUC
1,CCNC(=O)[C@@H](C)OC(=O)Nc1ccccc1,1.06
2,Cc1c(C(=O)c2c[nH]n(C)c2=O)ccc(S(C)(=O)=O)c1C1=NOCC1,0.895
3,NC(=S)Nc1cccc2ccccc12,0.978
4,c1cc2ccc3ccc4ccc5cccc6c(c1)c2c3c4c56,1
5,CCc1cccc(CC)c1N(COC)C(=O)CS(=O)(=O)[O-].[Na+],1.07
6,CN(C)c1ccc(N=NS(=O)(=O)[O-])cc1.[Na+],1.06
7,CCc1cc(C(=O)O)cc(CC)c1C1C(=O)N2CCOCCN2C1=O,1.07
8,FC(F)(F)C(=NOCC1OCCO1)c1ccc(Cl)cc1,1.34
9,Cc1nn(C)c(OCC(=O)c2ccccc2)c1C(=O)c1ccc(Cl)cc1Cl,1.17
10,C=CCO/N=C(\CCC)C1=C([O-])CC(C)(C)C(C(=O)OC)C1=O.[Na+] (centres undefined),1.07
11,COC(=O)C(C)Oc1ccc(Cl)cc1Cl (centres undefined),0.849
12,COc1cc(OC)nc(NC(=O)NS(=O)(=O)Nc2ccccc2C(=O)C2CC2)n1,0.983
13,O=C(Nc1ccc(O)cc1-c1ccc(Cl)cc1)c1cccnc1Cl,0.964
14,S=C([S-])NCCNC(=S)[S-].[Zn+2],0.983
15,COC(=O)COc1ccc(Cl)cc1C,1.03
16,ClC=C(c1ccc(Cl)cc1)c1ccc(Cl)cc1,0.945
17,CCCOc1nc2ccc(I)cc2c(=O)n1CCC,0.905
18,C#CCN(C)c1c(C#N)cnn1-c1nn2c(c1Cl)CCCC2,0.851
19,COC(=O)c1ccccc1S(=O)(=O)NC(=O)Nc1nc(OC(F)F)cc(OC(F)F)n1,0.988

# Reference: the supplement of paper PMC12669032
